Calls of active or inactive are those of the source.

Test [1] in a line: small molecules captured by biotinylated probe aFSTL3 – biochemical, small-molecule microarray, fluorescence 635/667, stem cell growth factor project, primary screen (AID 1064).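 Also: measures binding of the biotinylated anti-FSTL3 antibody to printed compounds.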 To be noted: higher = more signal.
Test [2] is described as follows: binders from COS7 lysate, DM2A8 probe, primary screen, torsin A project, cell lysate, small-molecule microarray, fluorescence 635/667 (AID 1065). To be noted: higher = more signal, COS7 lysate expressing mutant human TOR1A.
The nature of test [3]: small molecules captured by biotinylated probe aFGF2 – biochemical, small-molecule microarray, fluorescence 635/667, stem cell growth factor project, primary screen (AID 1067).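 Also: measures binding of biotinylated aFGF2 protein to printed compounds on slides; z-score merges feature fluorescence and signal-to-noise across triplicate slides.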 To be noted: higher = more signal.
The nature of test [4]: small molecules captured by biotinylated probe aFGF10 – biochemical, small-molecule microarray, fluorescence 635/667, stem cell growth factor project, primary screen (AID 1071).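 Also: score merges 667 nm spot intensity and signal to noise from triplicate slides.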 Particulars: higher = more signal.
Test [5] concerns the target Neurogenic locus notch homolog protein 2 (Homo sapiens) (UniProt Q04721). As to the kind of experiment: small molecules binding Notch2 protein – biochemical, small-molecule microarray, 635 nm fluorescence, stem cell growth factors, primary screen (AID 1073). To be noted: higher = more signal.
Test [6] deals with Pro-neuregulin-1, membrane-bound isoform (Homo sapiens) (UniProt Q02297). As to the kind of experiment: small molecules binding neuregulin-1 protein – biochemical, small-molecule microarray, fluorescence 635/667, psychiatric disease protein project, primary screen (AID 1075).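 Also: score combines 667 nm spot fluorescence with signal to noise.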 To be noted: NRG1 binding, 635 nm fluorescence, higher = more signal.
The subject of test [7] is Neuregulin-1 EGF-like domain. In words: small molecules binding NRG1 EGF domain – biochemical, small-molecule microarray, 635 nm fluorescence, primary screen (AID 1081).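 Also: binding of the protein to compounds printed on small-molecule microarray slides.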 To be noted: higher = more signal.
A short description of test [8]: FRG1 expression reporter modulators in myotubes – cell-based, C2C12 myotubes, firefly/Renilla luciferase, luminescence, FRG1 inhibition for FSHD, primary screen (AID 1084). Particulars: FRG1 promoter luciferase, higher = more signal, called active from +8 up or from −8 down.
The nature of test [9]: small molecules captured by biotinylated probe aFST – biochemical, small-molecule microarray, fluorescence 635/667, stem cell growth factor project, primary screen (AID 1086).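 Also: score merges 667 nm fluorescence with signal-to-noise of each printed compound spot.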 Particulars: higher = more signal.
Test [10] is described as follows: binders of probe aHhip on microarray, primary screen, stem cell growth factor project, biochemical, small-molecule microarray, fluorescence 635/667 (AID 1087).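 Also: score merges spot fluorescence at 667nm with spot signal to noise ratio.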 To be noted: higher = more signal.
The test system of test [11] is PRMT1 (protein arginine N-methyltransferase 1). In words: small molecules binding arginine methyltransferase PRMT1 – biochemical, small-molecule microarray, 635 nm fluorescence, primary screen (AID 1088).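 Also: binding of Prmt1 protein to compounds spotted on small-molecule microarray slides.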 Particulars: higher = more signal.
A short description of test [12]: growth effects on S. cerevisiae YJM789 – YJM789 clinical isolate, OD600, 24 h, basal, primary screen (AID 1089).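 Also: growth of clinical yeast isolate S. cerevisiae YJM 789 seeded 1000 cells per well; test concentration not given here.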 To be noted: higher = more signal, called active from +8 up or from −8 down.
The nature of test [13]: S. pombe growth modifiers, basal conditions – strain 972, OD600, 24 h, no modulator, primary screen (AID 1090).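 Also: basal condition with compound alone and no growth modifier present; test concentration not given here.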 To be noted: S. pombe 972 growth, higher = more signal, called active from +8 up or from −8 down.
Test [14] is described as follows: budding yeast growth modifiers under rapamycin – strain BY4716, OD600, 96 h, primary screen (AID 1091). Also: test concentration not given here. Particulars: S. cerevisiae BY4716 + rapamycin, higher = more signal, called active from +8 up or from −8 down.
For test [15], the target named is Torsin-1A-interacting protein 2 (Homo sapiens) (UniProt Q8NFQ8). As to the kind of experiment: small molecules binding lysate-expressed LULL1 – cell lysate, human LULL1 lysate, 635/667 nm fluorescence, primary screen (AID 1092).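 Also: score merges per-feature 667 nm fluorescence with signal-to-noise.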 To be noted: small-molecule microarray, hLULL1 lysate binding, 635 nm fluorescence; higher = more signal.
The nature of test [16]: optical density change of DRC41 E. coli – strain DRC41, OD650, 24 h, E. coli filamentation project, primary screen (AID 1093).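 Also: MC1000 strain lacking acrAB efflux and sulA so SOS filamentation is blocked; test concentration not given here.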 To be noted: E. coli DRC41 growth, higher = more signal, called active from +8 up or from −8 down.
Test [17] is described as follows: probe aLefty2 binding to arrayed compounds – biochemical, biotinylated probe, 635/667 nm fluorescence, primary screen (AID 1094).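 Also: score merges spot fluorescence near 667 nm with spot signal-to-noise ratio.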 Particulars: small-molecule microarray, higher = more signal.
Test [18] concerns Noggin (protein binding on small-molecule microarray). In words: small molecules binding Noggin protein – biochemical, 635/667 nm fluorescence, primary screen (AID 1095).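 Also: score merges 667 nm feature fluorescence with signal to noise over triplicate slides.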 Particulars: 635 nm fluorescence, higher = more signal.
In test [19] the target is Neurogenic locus notch homolog protein 3 (Homo sapiens) (UniProt Q9UM47). As to the kind of experiment: small molecules binding NOTCH3 protein – biochemical, 635/667 nm fluorescence, primary screen (AID 1096). Particulars: small-molecule microarray, 635 nm fluorescence, higher = more signal.
Test [20] is described as follows: probe aEGFR binding to arrayed compounds – biochemical, biotinylated probe, 635/667 nm fluorescence, primary screen (AID 1097).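 Also: probe is a biotinylated anti-EGFR antibody binding compounds printed on slides; score combines fluorescence near 667 nm and signal to noise of each spot.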 To be noted: small-molecule microarray, higher = more signal.

Chain of Pro-neuregulin-1, membrane-bound isoform (Homo sapiens) (Q02297 whole entry, looked up, the tested form may be a part, canonical isoform): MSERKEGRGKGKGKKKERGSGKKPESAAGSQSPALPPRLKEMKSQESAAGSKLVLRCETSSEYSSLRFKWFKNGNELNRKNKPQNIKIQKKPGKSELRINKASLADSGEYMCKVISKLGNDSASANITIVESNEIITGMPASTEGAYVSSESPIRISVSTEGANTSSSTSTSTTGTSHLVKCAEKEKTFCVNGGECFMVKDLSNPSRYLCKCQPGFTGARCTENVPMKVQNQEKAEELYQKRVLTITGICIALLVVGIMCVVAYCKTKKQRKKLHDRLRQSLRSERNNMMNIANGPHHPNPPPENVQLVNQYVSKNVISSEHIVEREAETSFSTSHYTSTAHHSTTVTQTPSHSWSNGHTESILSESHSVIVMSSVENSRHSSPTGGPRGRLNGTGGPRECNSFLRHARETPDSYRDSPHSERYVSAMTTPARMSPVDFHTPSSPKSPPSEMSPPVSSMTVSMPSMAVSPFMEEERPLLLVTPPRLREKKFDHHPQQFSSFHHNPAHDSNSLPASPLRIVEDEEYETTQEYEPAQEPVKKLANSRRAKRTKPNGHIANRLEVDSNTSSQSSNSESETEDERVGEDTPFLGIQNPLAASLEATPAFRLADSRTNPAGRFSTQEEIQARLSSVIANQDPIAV
Chain of Torsin-1A-interacting protein 2 (Homo sapiens) (Q8NFQ8 whole entry, looked up): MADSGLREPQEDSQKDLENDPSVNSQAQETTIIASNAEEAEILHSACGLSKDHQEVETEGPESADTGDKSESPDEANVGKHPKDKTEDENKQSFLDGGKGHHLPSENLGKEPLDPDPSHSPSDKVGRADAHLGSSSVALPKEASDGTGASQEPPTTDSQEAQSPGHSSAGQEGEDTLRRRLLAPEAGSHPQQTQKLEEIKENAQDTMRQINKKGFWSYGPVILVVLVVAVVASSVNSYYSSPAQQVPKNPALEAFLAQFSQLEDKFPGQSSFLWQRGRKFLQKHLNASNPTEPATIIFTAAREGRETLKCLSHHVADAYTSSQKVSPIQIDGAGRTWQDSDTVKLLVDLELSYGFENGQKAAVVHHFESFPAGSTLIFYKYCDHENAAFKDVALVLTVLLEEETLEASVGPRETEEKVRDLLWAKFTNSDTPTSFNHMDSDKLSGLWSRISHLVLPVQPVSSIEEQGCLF
Chain of Neurogenic locus notch homolog protein 3 (Homo sapiens) (Q9UM47 whole entry, looked up): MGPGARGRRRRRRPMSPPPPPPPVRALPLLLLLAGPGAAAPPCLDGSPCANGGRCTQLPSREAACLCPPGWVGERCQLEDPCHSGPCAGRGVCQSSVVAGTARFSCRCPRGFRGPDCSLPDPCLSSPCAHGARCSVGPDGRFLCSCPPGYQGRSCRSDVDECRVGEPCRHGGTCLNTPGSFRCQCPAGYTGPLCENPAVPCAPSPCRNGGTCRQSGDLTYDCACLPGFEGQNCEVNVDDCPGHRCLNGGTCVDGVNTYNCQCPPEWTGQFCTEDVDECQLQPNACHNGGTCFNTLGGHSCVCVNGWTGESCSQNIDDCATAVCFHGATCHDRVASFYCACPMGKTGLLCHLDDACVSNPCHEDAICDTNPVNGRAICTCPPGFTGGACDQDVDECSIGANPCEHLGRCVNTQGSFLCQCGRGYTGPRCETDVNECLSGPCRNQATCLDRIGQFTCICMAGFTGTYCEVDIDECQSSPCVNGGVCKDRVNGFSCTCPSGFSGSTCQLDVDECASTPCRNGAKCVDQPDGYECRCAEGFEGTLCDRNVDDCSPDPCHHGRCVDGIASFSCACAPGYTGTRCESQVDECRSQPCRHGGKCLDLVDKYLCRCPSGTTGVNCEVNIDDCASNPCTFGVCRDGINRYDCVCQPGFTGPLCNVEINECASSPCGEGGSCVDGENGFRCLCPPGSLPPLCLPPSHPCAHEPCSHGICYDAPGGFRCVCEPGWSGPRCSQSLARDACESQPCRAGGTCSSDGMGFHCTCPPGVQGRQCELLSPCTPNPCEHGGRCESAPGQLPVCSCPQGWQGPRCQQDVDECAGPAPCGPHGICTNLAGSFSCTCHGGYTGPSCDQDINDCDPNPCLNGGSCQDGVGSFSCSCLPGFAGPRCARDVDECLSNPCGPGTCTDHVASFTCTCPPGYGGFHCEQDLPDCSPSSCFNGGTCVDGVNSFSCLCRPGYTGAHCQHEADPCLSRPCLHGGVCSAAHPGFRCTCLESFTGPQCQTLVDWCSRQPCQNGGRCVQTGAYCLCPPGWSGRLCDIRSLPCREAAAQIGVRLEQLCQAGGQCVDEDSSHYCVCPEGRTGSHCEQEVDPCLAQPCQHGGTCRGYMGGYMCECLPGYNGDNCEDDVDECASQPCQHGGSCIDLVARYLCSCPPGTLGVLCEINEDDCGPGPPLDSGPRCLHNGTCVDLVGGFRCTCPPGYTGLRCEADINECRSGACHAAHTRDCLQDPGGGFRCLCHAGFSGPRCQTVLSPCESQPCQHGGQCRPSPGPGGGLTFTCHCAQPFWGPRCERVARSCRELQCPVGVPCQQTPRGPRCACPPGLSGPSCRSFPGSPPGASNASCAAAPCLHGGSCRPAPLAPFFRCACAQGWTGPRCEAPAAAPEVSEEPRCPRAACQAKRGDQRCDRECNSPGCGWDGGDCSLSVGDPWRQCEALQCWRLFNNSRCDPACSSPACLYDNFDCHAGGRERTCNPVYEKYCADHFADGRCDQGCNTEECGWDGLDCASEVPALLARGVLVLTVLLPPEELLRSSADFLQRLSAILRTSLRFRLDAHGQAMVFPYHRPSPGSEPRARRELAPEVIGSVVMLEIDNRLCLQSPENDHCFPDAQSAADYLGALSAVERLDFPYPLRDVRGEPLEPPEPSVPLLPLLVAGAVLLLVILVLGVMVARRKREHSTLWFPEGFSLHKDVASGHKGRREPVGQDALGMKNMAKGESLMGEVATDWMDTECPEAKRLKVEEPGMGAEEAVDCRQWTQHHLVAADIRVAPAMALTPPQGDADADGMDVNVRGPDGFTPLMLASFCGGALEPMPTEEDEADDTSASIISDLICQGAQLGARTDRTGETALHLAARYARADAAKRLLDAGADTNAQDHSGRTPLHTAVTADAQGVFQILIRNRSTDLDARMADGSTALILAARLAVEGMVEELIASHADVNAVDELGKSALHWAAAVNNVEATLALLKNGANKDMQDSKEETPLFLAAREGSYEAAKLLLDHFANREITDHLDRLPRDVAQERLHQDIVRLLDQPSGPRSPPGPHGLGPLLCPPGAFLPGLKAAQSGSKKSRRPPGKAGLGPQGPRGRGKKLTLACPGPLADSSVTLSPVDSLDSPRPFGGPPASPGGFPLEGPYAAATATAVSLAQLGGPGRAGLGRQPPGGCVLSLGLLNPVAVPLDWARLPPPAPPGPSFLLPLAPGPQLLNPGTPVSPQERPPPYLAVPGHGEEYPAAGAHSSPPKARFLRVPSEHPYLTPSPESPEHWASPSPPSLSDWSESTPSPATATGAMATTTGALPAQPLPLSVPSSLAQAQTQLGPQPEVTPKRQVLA

As for `CC(C)CN1C(=O)[C@@]2(c3ccc([N+](=O)[O-])cc3)CC(=O)N(C3CCCCC3)[C@@H]2c2ccc(CO)cc21`, the composite z-score in test [1] is 0.206; in test [2] it was -0.72; in test [3] it was -0.0954; in test [4] it was -0.991; in test [5], -0.649; in test [6], -0.303. The composite z-score in [7] was -0.429; in [9], -1.09; in [10] it was -0.0994; in test [11] it was -1.13; in test [15], -0.709; in test [17], -0.113. Further, the composite z-score in [18] is -1.13; in test [19] it was -0.626; in test [20], -0.261. In addition, the z-score was 0.953 (inactive) in test [8]; 0.0926 (inactive) in [12]; 0.612 (inactive) in test [13]; -1.78 (inactive) in test [14]; 0.733 (inactive) in test [16].
Turning to `CCCC1(C(=O)OC)C=C2C(=C(c3ccccc3)C(=O)C2C)CN1` (stereo not given), the composite z-score in [1] was 1.43; in test [2], -0.289; in test [3], -0.0869; in test [4] it was -0.121; in test [5] it was 0.725; in test [6], 0.768. Besides, the composite z-score was 0.861 in [7]; 0.387 in test [9]; 0.154 in test [10]; -0.406 in [11]; 1.64 in test [15]; 0.248 in test [17]. In addition, the composite z-score in [18] is -0.533; in [19] it was 0.0144; in [20] it was 0.0384. The z-score in [8] was 2.51 (inactive); in test [12], 0.283 (inactive); in [13], 0.312 (inactive); in test [14] it was 0.763 (inactive); in test [16] it was -0.375 (inactive).
On to `C=CCC(OC(C)=O)[C@@H]1[C@@H](N(Cc2ccc(-c3cccc(C(F)(F)F)c3)o2)C(=O)c2cccc3ccccc23)c2cc(OCCCO)ccc2N1C(=O)Cc1ccc2ccccc2c1` (stereo not given in full), for which the composite z-score in [1] was -0.0817; in test [2] it was -0.261; in test [3] it was -0.152; in test [4], 0.2; in test [5], -0.35; in test [6], 0.376. Moreover, the composite z-score in test [7] was 0.109; in test [9] it was 0.214; in test [10], -0.199; in test [11] it was 0.263; in [15] it was 0.878; in test [17], -0.106. Besides, the figures for the composite z-score in [18], in [19] and in test [20] were 0.01, 0.0384 and -0.146, respectively. Also, the z-score in test [8] was 0.3 (inactive); in test [12], 0.1 (inactive); in test [13] it was -0.463 (inactive); in test [14] it was 0.133 (inactive); in test [16] it was -0.57 (inactive).
Take `CC1CC/C=C\[C@H]2OC34C=CCN(Cc5ccccc5)C(=O)[C@H]3N(C(C)CO)C(=O)[C@@H]4C2C(=O)O1` (stereo not given in full): the composite z-score in test [1] is -0.504; in test [2], -0.33; in test [3], -0.138; in test [4], 0.0852; in [5], -0.257; in test [6] it was -0.771. In addition, the composite z-score is 1.44 in test [7]; -0.021 in test [9]; -0.0672 in [10]; -0.938 in test [11]; 0.44 in test [15]; -0.092 in test [17]. Besides, the composite z-score is 0.392 in test [18], 0.158 in test [19] and -0.0916 in [20]. Further, the z-score was 0.251 (inactive) in test [8]; -0.875 (inactive) in test [12]; -1.48 (inactive) in [13]; -0.577 (inactive) in test [14]; 0.524 (inactive) in test [16].
In the case of `NC(=O)[C@@H]1[C@H]2C(=O)O[C@H](c3ccccc3)[C@H](c3ccccc3)N2[C@H](c2ccc(OCCO)cc2)[C@@]12C(=O)Nc1ccc(C#CC3=CCCCC3)cc12`, the composite z-score in [1] was -0.342; in test [2], 0.18; in test [3] it was -0.125; in test [4], 1.18; in [5], 1.23; in [6] it was 1.11. Besides, the composite z-score in test [7] is 1.16; in test [9], 0.447; in [10], -0.227; in test [11] it was 1.55; in [15] it was 2.08; in test [17], 0.0209. Besides, the composite z-score is 1.35 in test [18], 0.951 in test [19] and -0.0343 in test [20]. Also, the z-score in test [8] is 1.15 (inactive); in test [12] it was 0.529 (inactive); in [13] it was 0.544 (inactive); in test [14], 2.91 (inactive); in test [16], 1.69 (inactive).
As to `CC(=O)n1cc(C(O)C2C=CC3C(=O)NC(=O)C3N2Nc2ccccn2)c2ccccc21` (stereo not given), the composite z-score was 0.125 in test [1]; 0.0908 in test [2]; -0.0583 in [3]; 0.122 in test [4]; 0.887 in [5]; 0.298 in test [6]. Also, the composite z-score in test [7] is 1.27; in test [9], 0.221; in test [10], -0.179; in test [11], 0.553; in test [15], 0.134; in test [17] it was -0.0594. The composite z-score in test [18] was 0.187; in test [19], 0.375; in test [20], -0.0084. The z-score was 1.15 (inactive) in test [8]; 0.505 (inactive) in test [12]; 0.777 (inactive) in test [13]; 0.171 (inactive) in test [14]; -0.965 (inactive) in test [16].

Source of the values: PubChem BioAssay.
